This is a sample that favours compounds with a hit; in the whole collection about 11% have one here.
PNC assembly inh – inhibitors of perinucleolar compartment assembly | activity change (PNC), negative = inhibition, % at 10 µM | AID 2417 | PC3M PTB-GFP, PNC prevalence imaging, 16 h; stronger effect = lower value | 140,000 compounds, 3.1% hits;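 active = readout at or below -70, meaning at least 70% loss of cells showing the perinucleolar compartment, a nuclear body marking cancer cells; inconclusive = readout between -30 and a set limit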;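 also: plate controls were DMSO wells for no effect and camptothecin positive control wells for full effect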
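Compounds are pinned in duplicate onto adhered PC3M cells stably expressing GFP-tagged PTB and incubated 16 h at 37 C. Cells are then fixed, nuclei stained with Hoechst, and PNC-positive cells counted.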
ALDH1A1 inh – ALDH1A1 (human) enzyme inhibition | P00352 | Purified ALDH1A1, NADH fluorescence, propionaldehyde substrate | Potency, µM (top dose mostly 75.3 µM), without a hit: at the top dose activity, negative = inhibition, actives largely listed as inhibitors | 220,000 compounds, 7.3% hits | AID 1030;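 also: potency is read from the fitted curve at half-maximal effect; plate controls were no enzyme wells and a reference inhibitor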
Target sequence (P00352 whole entry, looked up): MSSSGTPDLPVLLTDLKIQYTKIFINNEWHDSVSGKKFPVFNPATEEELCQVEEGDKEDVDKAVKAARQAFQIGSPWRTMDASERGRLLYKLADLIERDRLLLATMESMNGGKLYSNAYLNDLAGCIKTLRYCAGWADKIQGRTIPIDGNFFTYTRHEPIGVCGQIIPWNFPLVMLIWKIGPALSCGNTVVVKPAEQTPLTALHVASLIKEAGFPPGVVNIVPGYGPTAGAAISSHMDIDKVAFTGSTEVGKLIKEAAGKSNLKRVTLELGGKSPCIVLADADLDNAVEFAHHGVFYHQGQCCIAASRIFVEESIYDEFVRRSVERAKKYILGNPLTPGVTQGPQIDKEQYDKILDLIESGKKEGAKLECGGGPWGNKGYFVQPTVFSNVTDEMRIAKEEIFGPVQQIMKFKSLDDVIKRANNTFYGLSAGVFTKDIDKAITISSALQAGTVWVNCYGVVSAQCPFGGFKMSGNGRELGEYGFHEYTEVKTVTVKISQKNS
HPGD inh – blocks human HPGD enzyme activity; purified HPGD, NADH fluorescence kinetic, PGE2 substrate; 150,000 compounds, 4.3% hits; Potency, µM, for inactives: top-dose activity change, negative = inhibition, actives largely listed as inhibitors; P15428; also: potency is read from the fitted curve at half-maximal effect
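NADH formation kinetics: reaction with 30 uM PGE2 and 1 mM NAD+ (final), 20 nM enzyme, Tris-HCl pH 8 with Tween 20, after 15 min compound preincubation at room temperature. Fluorescence change, last versus first of five reads.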
* hit, by the source's call; ? = inconclusive; / = no result shown; [ ] = remark or other dose. Unless noted, calls follow the shape of the dose curve; as a rule, active = well fitted inhibition curve with a large enough effect (not every such curve was filed as active); inconclusive = small, poorly fitted or top-dose-only effect, or another doubt; inactive = no such curve, though single readings can be large or run the other way. Unless noted, % is scaled to controls: 0 for no effect and ±100 for the full control effect.

SMILES | PNC assembly inh | ALDH1A1 inh | HPGD inh
CCCc1cc(=O)oc2cc(OCC(=O)OC)cc(OCC(=O)OC)c12 | 12.7 | ? | ?
O=C(C(=O)N1CCOCC1)c1cn(CC(=O)N2CCc3ccccc3C2)c2ccccc12 | / | 20µM* | /
COc1ccc2cc(C(=O)c3ccccc3)c(=O)oc2c1 | 32.1 | 14.1µM* | -12.4%
O=C(CCN1C(=O)C2C3CC(C(Br)C3Br)C2C1=O)OCC(=O)c1ccccc1 (stereo not drawn) | ? | -14.3% | -4.8%
Cc1ccccc1C(=O)NCC(=O)NNC(=S)NC(=O)c1ccccc1 | -83.1* | ? | -19.2%
O=c1[nH]c(/C(Cl)=C/c2c(F)cccc2Cl)nc2cc(Cl)ccc12 | 43.7 | 0.5% | ?
COc1ccc(/C=C2\C(=O)ON=C2c2cccc([N+](=O)[O-])c2)cc1 | / | 17.8µM* | /
CC1CCCCN1CCNC(=O)C1CCN(S(=O)(=O)c2cccc3cccnc23)CC1 (stereo not drawn) | -11.4 | -2.2% | -9.2%
Cc1ccc(S(=O)(=O)NCC(=O)N/N=C/c2ccc(Cl)cc2Cl)cc1 | 12.8 | 7.08µM* | -4.3%
CC(=O)c1c(O)cc(O)cc1O | / | 6.4% | ?
O=C(N1CCCCC1)C1(c2ccccc2)CCOCC1 | -12.0 | ? | -4.3%
C/C(=N\S(=O)(=O)c1ccc(C)cc1)N(C)C | / | 11.3% | /
COc1ccc(C)cc1NC(=O)CC1COc2ccccc2O1 (stereo not drawn) | / | -0.6% | /
COc1ccc(S(=O)(=O)Nc2cccc(N(C)S(C)(=O)=O)c2)cc1C | -11.7 | ? | -15.9%
FC(F)(F)c1cccc(Cc2noc(CN3CCCC(CN4CCCC4)C3)n2)c1 (stereo not drawn) | / | 3.3% | /
O=C(CCC1CCCN(Cc2ccncc2)C1)NCc1ccc(F)c(F)c1 (stereo not drawn) | / | 12.1% | /
O=C(Nc1ncc(Cc2ccc(SC(F)F)cc2)s1)c1ccc(OC(F)F)cc1 | -85.6* | ? | -29.1%
COC(=O)[C@@H]1CC[C@H](C)[C@@H](c2ccc(C)cc2)N1C(=O)c1ccc(/C=N\OC[C@@H](O)[C@H]2O[C@H]3OC(C)(C)O[C@H]3[C@@H]2O)cc1 | / | 6.4%[13.5 µM] | /
CNc1ncnc2ccc(-c3ccc4c(c3)OCO4)cc12 | / | -11.1% | /
COC(=O)CSC1=C(C#N)C(c2ccc(Cl)cc2)C(C(=O)OC)C(=O)N1 (stereo not drawn) | 41.6 | -7.5% | /
COc1cccc(CN(CC2CCCO2)S(=O)(=O)c2ccc(S(=O)(=O)N(C)C)cc2)c1 (stereo not drawn) | -21.8 | 2.82µM* | -13.4%
COc1cc2c(=O)n(Cc3ccco3)c(=O)n(CC(=O)c3cccc(Br)c3)c2cc1OC | ? | 1.12µM* | -5.7%
CS(=O)(=O)N(Cc1ccccc1)c1ccc(C(=O)N2CCc3ccccc3C2)cc1 | 52.7 | -9.7% | ?
Cc1cccc(C)c1NC(=S)NC1CCCCC1 | 40.9 | -6.2% | /
N/C(=N\OC(=O)c1cccc(Cn2cc(C(F)(F)F)ccc2=O)c1)c1ccc(Cl)cc1 | / | 1.5% | /
SMILES | PNC assembly inh | ALDH1A1 inh | HPGD inh
O=C(Nc1nc(-c2ccccn2)cs1)c1cc(Cl)ccc1[N+](=O)[O-] | / | 10µM* | /
CN1CCC/C1=C1/C(=O)N(c2ccccc2)N=C1NC(=O)Nc1cccc(Cl)c1 | / | -0.8% | /
CC1(C)CC(=O)c2cnc(N)nc2C1 | 17.3 | ? | -12.3%
COc1ccccc1NC(=O)NC1(C(=O)N2CCCCCC2)CCCCC1 | -23.4 | 7.08µM* | -3.7%
Cc1cccc(C)c1OCC(=O)Nc1cccc(NC(=O)c2ccco2)c1 | -118.9* | ? | -20.4%
Cc1cc(C)n2cc(CSCc3ccccc3)nc2n1 | -88.6* | ? | ?
CCCn1c(SCC(=O)NC(C)(C)C)nnc1-c1ccco1 | / | -0.6% | /
COc1ccccc1N1CCN(/N=C/c2ccc(OC)c(OC)c2OC)CC1 | / | -3.9% | /
CCCOc1ccc(/C=C2\SC(=S)N(CC3CCCO3)C2=O)cc1 (stereo not drawn) | 25.5 | 6.31µM* | -6.7%
Cc1ccc(CC(=O)NCCS(=O)c2ccc(C)cc2)cc1 (stereo not drawn) | / | -0.1% | /
CCOC(=O)CNC(=O)c1ccc(C#CC2(O)CCCCC2)cc1 | -13.4 | 3.0% | -0.6%
CC1(C)CN=c2s/c(=C\c3ccc(Cl)cc3)c(=O)n2C1 | / | 2.24µM* | /
COc1ccc(OC)c(-n2cnc3cc(C(=O)O)ccc32)c1 | -4.7 | 4.6% | 15.8µM*
O=C(O)Cn1cc(C(=S)N2CCCCC2)c2ccccc21 | / | 10µM* | /
CN1CC[C@@]2(CCCN(C(=O)c3cc(C(F)(F)F)cc(C(F)(F)F)c3)C2)C1 | / | -3.1% | -3.4%
CC(=O)OCc1cc(-c2nn(C)c(=O)c3ccccc23)ccc1C | / | -4.5% | /
CCS(=O)(=O)N1CCN(c2cc3c(cc2[N+](=O)[O-])n(C)c(=O)n3C)CC1 | / | -7.1% | /
Cc1nc(SCC(=O)c2ccccc2)n[nH]1 | ? | 22.4µM* | ?
CCCn1c(=O)c(C(=O)NCc2ccco2)c(O)c2ccccc21 | / | -1.1% | /
CCOC(=O)C1=C(N)OC2=C(C(=O)CC(C)(C)C2)C1c1ccoc1 (stereo not drawn) | 12.6 | 25.1µM* | -4.3%
COc1ccc(/C=C2\SC(=O)N=C2N)cc1OC | -5.8 | 7.9% | -29.5%
Cc1cc(C=C2C(=O)c3ccccc3C2=O)c(C)n1C | 2.7 | ? | -15.3%
O=C(c1cc2ccccc2o1)N(C1CC1)C1(C(=O)Nc2ccccc2)CCCC1 | / | 1.3% | /
CCOc1ccc(C(=O)NC(=S)Nc2ccc(NC(=O)CC)cc2)cc1[N+](=O)[O-] | ? | ? | -20.1%
COc1cccc(CC(NC(C)=O)C(=O)NC2CCN(S(=O)(=O)c3ccc(F)cc3)CC2)c1OC (stereo not drawn) | / | 12.4% | /
SMILES | PNC assembly inh | ALDH1A1 inh | HPGD inh
Cc1ccc(NC(=O)CN(C)C(=O)c2ccc(C(F)(F)F)cc2)cc1 | ? | 14.1% | 3.0%
Cc1ccc(C)c(-c2csc(NC(=O)c3cnccn3)n2)c1 | / | -0.4% | /
O=c1cc(-c2ccccc2)[nH]c2cc(Cl)ccc12 | -118.9* | -9.6% | -8.4%
COC(=O)C(O)C1C(C)(C)C(OC(C)=O)C2CC3=C4CC(=O)OC(c5ccoc5)[C@]4(C)CCC3[C@@]1(C)C2=O (stereo partly drawn) | / | -0.4% | -5.8%
CCn1ccnc1CN(C)Cc1cn(-c2ccc(C)cc2)nc1-c1cccc(C)c1 | / | -6.6% | /
Cc1c(C(=O)NN2CCOCC2)oc2c1ccc1ccccc12 | / | 8.3% | /
O=C(CSc1nnc(-c2ccccc2)o1)N1CCc2ccccc2C1 | 7.4 | -9.4% | ?
CC1(CCc2ccccc2)NC(=O)N(Cc2nnc(-c3ccccc3Br)o2)C1=O (stereo not drawn) | -21.7 | 12.6% | -7.7%
O=C(CN1CCNCC1)Nc1ccccc1Cl | -27.1 | -5.3% | -1.8%
